Screening data as filed in PubChem.
Rows were chosen to be rich in hits. Some 2.4% of all compounds tested hit in one or more screens of this group.
D2 antag: antagonists of human D2 dopamine receptor. P14416. hit rate 2% among 340,000. HEK293 TREx D2 cells, calcium flux, dopamine EC80. AID 485344. inhibition, % at 10 µM; in the data active means inhibition above about 30%; inactive means below that, where a call was filed; further: 0% is about no effect
Target sequence (P14416 whole entry, looked up): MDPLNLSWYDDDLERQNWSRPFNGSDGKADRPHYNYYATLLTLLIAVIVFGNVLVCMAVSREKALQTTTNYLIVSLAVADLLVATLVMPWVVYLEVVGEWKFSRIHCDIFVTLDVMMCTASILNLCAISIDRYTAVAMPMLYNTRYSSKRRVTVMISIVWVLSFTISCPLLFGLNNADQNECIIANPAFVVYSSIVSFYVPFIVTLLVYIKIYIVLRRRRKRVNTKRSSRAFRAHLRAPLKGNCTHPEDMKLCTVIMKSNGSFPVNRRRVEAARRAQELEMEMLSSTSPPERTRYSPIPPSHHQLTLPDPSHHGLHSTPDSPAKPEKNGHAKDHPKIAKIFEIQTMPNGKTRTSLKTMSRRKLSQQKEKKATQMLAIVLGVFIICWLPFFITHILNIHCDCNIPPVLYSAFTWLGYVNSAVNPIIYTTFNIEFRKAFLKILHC
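Calcium mobilization kinetics were recorded at 1 s intervals in tetracycline-induced HEK293 T-REx D2 cells, first for 180 s after compound addition and then 180 s after EC80 dopamine.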
D2 PAM-1: human D2 receptor positive allosteric modulation | P14416 | DiscoveRx D2 beta-arrestin cells, luminescence, 90 min; 100% = 57 uM dopamine signal | potentiation, % (test concentration not listed) | hit rate 0.23% among 360,000 | AID 624464; in the data active means potentiation above about 50%; inconclusive means mostly about 30% to 49%
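PathHunter beta-arrestin assay in DiscoveRx D2 cells. Compounds were added with an EC20 of dopamine (50 nM final) for 90 min at 37 deg C. Luminescence was read 1 h after detection reagent, with 57 uM dopamine as the EC100 control.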
D2 ag-1: activates the human D2 dopamine receptor; activation, % (test concentration not listed); DiscoveRx PathHunter D2 beta-arrestin, luminescence, 90 min; 100% = 57 uM dopamine signal; AID 624465; hit rate 0.084% among 360,000; P14416; in the data active means activation above about 40%; inconclusive means between about 15% and that limit
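DiscoveRx PathHunter D2 beta-arrestin cells (2,100/well) attached overnight, then compound-stimulated 90 min at 37 C in HBSS/10 mM HEPES/0.1% Tween-20 buffer; beta-galactosidase complementation read by luminescence after 1 h at ambient temperature. Dopamine 57 uM final (EC100) as control.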
D2 PAM-2: positive allosteric modulators of human D2 dopamine receptor; potentiation, % at 10 µM; P14416; hit rate 0.34% among 340,000; HEK293 T-REx D2, calcium flux, EC20 dopamine potentiation; AID 485347;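 active means potentiation over 3 SD above the plate norm, cut at about 30% in these data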; further: 0% is about no effect
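Primary screen. Calcium kinetics in induced HEK293 T-REx D2 cells: compound pre-addition 180 s, EC20 dopamine, 180 s more.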
D2 ag-2: agonists of human D2 dopamine receptor; P14416; HEK293 T-REx D2 cells, calcium flux agonist mode; activation, % at 2 µM; hit rate 0.53% among 340,000; AID 485358;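 active means activation over 3 SD above normal in the single-dose calcium agonist read, cut at about 30% in these data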; further: 0% is about no effect
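Calcium-flux readout, 1 cycle/sec over 180 s following compound pin transfer, in inducible HEK293 Trex D2 cells (force-coupled); dopamine controls included. Positive calcium responses during this window marked compounds as potential agonists.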
* hit, by the source's call; ? = inconclusive; nt = no result shown.

SMILES	D2 antag	D2 PAM-1	D2 ag-1	D2 PAM-2	D2 ag-2
CC(=O)c1sc(N/N=C\c2cccc(Br)c2)nc1C	-19	92*	?	7	2
CC(=O)N1CCN(S(=O)(=O)c2cccc(C(=O)Nc3ccc(C)cn3)c2)CC1	-2	3	1	2	0
CCCS(=O)(=O)c1nc(S(=O)(=O)c2ccc(C)cc2)c(NC)s1	nt	nt	nt	10	-1
COc1ccc(-n2c(=S)[nH]c3c(sc(=S)n3-c3ccccc3)c2=O)c(OC)c1	-3	-30	-6	37*	0
CCn1cc(C(=O)NCCOC)c(=O)c2cc(S(=O)(=O)N3CCOCC3)ccc21	nt	nt	nt	3	0
S=c1[nH]c(-c2ccccc2)cn1/N=C/c1ccc(Br)cc1	36*	-18	-1	-25	0
COCCn1nnnc1C(c1ccc(O)c(OC)c1)N1CCc2ccccc2C1 (configuration not stated)	44*	-1	2	-18	1
Cc1cccc2sc(NC(=O)C3CCN(S(=O)(=O)c4cc([N+](=O)[O-])ccc4Cl)CC3)nc12	nt	64*	?	0	nt
COc1cc(NS(C)(=O)=O)cc(OC)c1OC	30*	2	3	1	0
Oc1cc2c(cc1CN1CCc3ccccc3C1)OCO2	33*	-21	0	-17	0
O=S(=O)(NCC1CCN(Cc2ccccc2)CC1)c1ccccc1C(F)(F)F	54*	-20	1	-25	1
Cc1nc(-c2ccc(F)cc2)c(CC(=O)N2CCN(S(=O)(=O)c3cccc(Cl)c3)CC2)s1	34*	-10	-1	-2	-1
O=C(O)CC1S/C(=N\N=C2CCCCCCC2)N(c2ccccc2)C1=O (configuration not stated)	-3	0	1	1	0
COc1ccc(S(=O)(=O)N2CCc3ccccc32)cc1C(=O)Nc1ccc(C(N)=O)cc1	7	-3	1	3	0
Cc1ccc(CNc2nc(-c3ccco3)nn2C(=O)c2ccccc2[N+](=O)[O-])cc1	nt	nt	nt	6	-2
Cc1ccc(NC(=O)CCC(=O)N/N=C/c2ccc(O)cc2)cc1	-25	-21	-4	-14	0
Cc1cc(C)c2c(CC(=O)Nc3ccc(F)cc3)coc2c1	nt	nt	nt	-6	-1
COc1ccc(F)cc1C(=O)C1CCCN(Cc2cn(C)c3ccccc23)C1 (configuration not stated)	78*	-16	-2	-14	0
O=S(=O)(/C=C/c1ccccc1)N1CCN(c2ccccc2)CC1	-1	-1	1	-7	0
COc1ccc(NC(=O)CNC(=O)Cc2ccccc2)cc1	8	0	6	32*	-2
CC(=O)c1cccc(OCC(O)CN2CCN(S(=O)(=O)c3c(F)cccc3F)CC2)c1 (configuration not stated)	-7	-7	-4	4	1
CCOC(=O)N1CCN(Cc2nc3cc(NC(=O)CC(C)C)ccc3n2C(C)C)CC1	nt	nt	nt	nt	1
COc1ccc(-c2ccc(CN3C(CC(C)C)C(=O)N(Cc4cn(CCC5OCCO5)nn4)CCS3(=O)=O)cc2)cc1OC (configuration not stated)	nt	2	2	nt	nt
COc1ccc(C(CNC(=O)c2oc3c(Cl)cccc3c2C)N2CCCC2)cc1 (configuration not stated)	39*	-45	-4	-21	0
COc1cc(/C=C2\SC(=O)N(CC(=O)Nc3ccccc3F)C2=O)cc(Cl)c1O	18	3	5	-6	41*
SMILES	D2 antag	D2 PAM-1	D2 ag-1	D2 PAM-2	D2 ag-2
Nc1c(C(=O)c2ccccc2)sc2nsc(SCCN3CCCC3)c12	9	-15	-2	-14	37*
CC(=O)Nc1ccc(S(=O)(=O)NCC(=O)OCC(=O)NCc2ccco2)cc1	6	-18	-7	-5	0
COc1ccc(C2CC(c3ccccc3)=NN2C(=O)COC(=O)c2cc(S(=O)(=O)N3CCOCC3)ccc2Cl)cc1 (configuration not stated)	32*	-11	-1	2	2
CCOC(=O)C1(C)CCN1C(=O)c1ccc(SC(F)(F)F)cc1 (configuration not stated)	nt	-3	-3	nt	nt
Cc1cnc(C(=O)OCC(=O)NCc2ccccc2)cn1	-2	-3	0	8	0
Cc1ccc(S(=O)(=O)N(CC(=O)N2CCCCC2)c2cccc(C)c2)cc1	32*	-6	-1	-9	0
CCOC(=O)c1ccc2[nH]c3c(c2c1)CN(C)CC3	16	-10	-4	1	0
COc1ccccc1-c1cc(C(=O)NCc2ccc(Cl)cc2)no1	nt	-17	-2	nt	nt
Cc1ccccc1CNC(=O)Cn1ccc2cc(S(=O)(=O)N3CCCCC3)ccc21	nt	nt	nt	-5	1
CCCCCCCCCCCCCCCCn1cc[n+](CC(C)=O)c1	-6	-7	2	-7	1
O=C(Nc1ccnn1C1CCN(C/C=C/c2ccccc2)CC1)c1cccc(F)c1	-4	-31	0	-7	3
O=C(Nc1cccc2c1CCCC2)c1cc([N+](=O)[O-])cc([N+](=O)[O-])c1	6	62*	9	-5	-3
COc1ccc(CC2(CO)CCN(C/C=C/c3ccccc3OC)CC2)cc1	-9	-7	-1	8	1
CCc1ccc(OCC(=O)N/N=C(\C)c2ccc(O)cc2O)cc1	45*	-7	-4	-13	0
Clc1ccc2c(c1)C(N1CCNCC1)=Nc1ccccc1O2	76*	-11	-4	-33	-3
COc1cc(/C=N/NC(=O)CCC(=O)Nc2ccc(Br)cc2)ccc1O	32*	-10	1	-11	0
N/C(Cc1ccc(Cl)cc1Cl)=N\OC(=O)c1cccs1	-25	119*	14	-1	-1
CN(C(=O)c1cccc(NC(=O)Cc2ccc(NC(=O)C3CCN(C(=O)c4ccccc4)CC3)cc2)c1)C1CCC1	nt	7	4	nt	nt
COC(=O)CN1C(c2ccc(OC)cc2)=Nc2ccc(Cl)cc2C1c1ccccc1 (configuration not stated)	91*	9	3	-24	1
COc1ccccc1N1CCN(S(=O)(=O)c2ccc3c(c2)CC(C)N3C(C)=O)CC1 (configuration not stated)	33*	-8	-1	-14	0
O=c1cc(-c2c(F)c(F)c(F)c(F)c2F)oc2c(F)c(F)c(F)c(F)c12	56*	nt	nt	-12	18
Cc1c(N=c2scc(-c3ccccc3)n2CCO)c(=O)n(-c2ccccc2)n1C	1	-5	0	-4	24
CCC(C(=O)Nc1ccc(C)c(C)c1)n1c(=O)c(C(F)(F)F)nc2ccccc21 (configuration not stated)	nt	nt	nt	2	nt
CCc1cc(=S)n2c([nH]c3ccccc32)c1C#N	12	5	2	32*	1
